Results from PubChem BioAssay (EPA / NIEHS).
Inconclusive results are not listed. The source made the active and inactive calls. Rule for the calls, unless noted: active = hit-call score of the fitted dose curve at least 0.9, where 1 is the maximum; inconclusive = response in the unintended direction; inactive = score below 0.9.

Assays:
[1] = ATG_VDRE_CIS: Attagene CIS-FACTORIAL HepG2 Assay for human Vitamin D Receptor Element (VDRE) (AID 2282968; active = hit-call score of the fitted dose curve at least 0.9, where 1 is the maximum; inactive = score below 0.9); conditions: HepG2 VDRE cis-reporter transcription, actives raise or lower the signal
In short: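 Measures endogenous factor activity through cis-element-driven reporter transcripts in transiently transfected HepG2. Cells are treated 24 h; reporter mRNA is quantified by RT-PCR and capillary electrophoresis; fitting is bidirectional.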

[2] = molecular target: Nuclear receptor subfamily 1 group I member 3 (Homo sapiens) (UniProt Q14994); assay: ATG_CAR_TRANS: Attagene TRANS-FACTORIAL HepG2 Assay for human Constitutive Androstane Receptor (CAR) (AID 2282969); conditions: HepG2 Attagene TRANS-FACTORIAL CAR reporter;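 note: activators raise reporter mRNA above DMSO so AC50 marks induction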
Nuclear receptor subfamily 1 group I member 3 (Homo sapiens), sequence (Q14994 whole entry, looked up, the tested form may be a part): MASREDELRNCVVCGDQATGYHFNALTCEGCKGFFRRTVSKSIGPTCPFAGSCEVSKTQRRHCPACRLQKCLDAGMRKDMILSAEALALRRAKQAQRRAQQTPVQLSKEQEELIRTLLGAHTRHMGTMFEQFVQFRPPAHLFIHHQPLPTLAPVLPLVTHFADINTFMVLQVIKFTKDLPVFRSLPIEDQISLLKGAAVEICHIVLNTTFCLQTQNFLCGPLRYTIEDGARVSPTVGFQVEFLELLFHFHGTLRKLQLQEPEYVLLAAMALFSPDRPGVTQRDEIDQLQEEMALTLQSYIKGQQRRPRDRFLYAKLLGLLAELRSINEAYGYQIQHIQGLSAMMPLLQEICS
In short: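 Signal is reporter mRNA induction relative to DMSO, measured 24 h after dosing by RT-PCR with fluorescent primer extension and capillary electrophoresis. Human HepG2 liver cells carried transiently transfected chimeric NR-Gal4/GAL4-UAS reporter constructs.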

[3] = molecular target: X-box-binding protein 1 (Homo sapiens) (UniProt P17861); assay: ATG_Xbp1_CIS: Attagene CIS-FACTORIAL HepG2 Assay for human X-box Binding Protein 1 (XBP1) (AID 2282972; active = hit-call score of the fitted dose curve at least 0.9, where 1 is the maximum; inactive = score below 0.9); conditions: HepG2 XBP1 cis-element reporter, Attagene multiplex; actives raise or lower the signal
X-box-binding protein 1 (Homo sapiens), sequence (P17861 whole entry, looked up): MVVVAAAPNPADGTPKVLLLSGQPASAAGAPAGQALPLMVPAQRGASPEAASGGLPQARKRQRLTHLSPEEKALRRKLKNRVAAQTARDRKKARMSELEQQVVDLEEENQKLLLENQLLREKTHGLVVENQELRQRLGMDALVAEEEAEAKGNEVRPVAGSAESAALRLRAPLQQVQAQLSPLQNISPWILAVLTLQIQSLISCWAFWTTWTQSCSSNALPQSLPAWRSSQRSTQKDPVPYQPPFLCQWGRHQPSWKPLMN
In short: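 Reporter transcripts were quantified by RT-PCR with fluorescent primer extension and capillary electrophoresis after 24 h chemical exposure. Cells: transiently transfected HepG2 carrying cis-regulated reporter constructs; data fitted bidirectionally relative to DMSO.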

[4] = ATG_M_19_TRANS: Attagene TRANS-FACTORIAL HepG2 Assay for M19 Transcription Factor (Internal Marker) (AID 2282974); conditions: HepG2 Attagene TRANS-FACTORIAL M19 internal marker reporter
In short: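 Gain-of-signal in reporter mRNA, relative to DMSO, was scored from capillary electrophoresis fluorescence. HepG2 cells carried transiently transfected multiple reporter transcription units and were incubated with test chemicals for 24 h.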

[5] = molecular target: Oxysterols receptor LXR-beta (Homo sapiens) (UniProt P55055); assay: ATG_LXRb_TRANS: Attagene TRANS-FACTORIAL HepG2 Assay for human Liver X Receptor beta (LXRb) (AID 2282981); conditions: HepG2 Attagene TRANS GAL4-LXRb reporter, mRNA
In short: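 After 24 h of chemical treatment, transfected HepG2 cells yield total RNA; reporter cDNA is PCR-amplified, FAM-labelled, HpaI-cut and run on capillary electrophoresis. Signal reflects chimeric LXRb-Gal4 activity on GAL4-UAS reporters.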

[6] = molecular target: Transcriptional activator Myb (Homo sapiens) (UniProt P10242); assay: ATG_Myb_CIS: Attagene CIS-FACTORIAL HepG2 Assay for human Myeloblastosis (Myb) Proto-Oncogene Transcription Factor (AID 2282986; active = hit-call score of the fitted dose curve at least 0.9, where 1 is the maximum; inactive = score below 0.9); conditions: HepG2 Attagene CIS-FACTORIAL Myb reporter transcription; actives raise or lower the signal
In short: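 Multiplexed cis-reporter system in HepG2: transient transfection, 24 h treatment, mRNA readout by RT-PCR and capillary electrophoresis. Both increases and decreases are scored versus DMSO negative control.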

[7] = molecular target: Nuclear respiratory factor 1 (Homo sapiens) (UniProt Q16656); assay: ATG_NRF1_CIS: Attagene CIS-FACTORIAL HepG2 Assay for human Nuclear Respiratory Factor 1 (NRF1) Orphan Gene (AID 2282987; active = hit-call score of the fitted dose curve at least 0.9, where 1 is the maximum; inactive = score below 0.9); conditions: HepG2 NRF1 cis-element reporter, Attagene multiplex; actives raise or lower the signal
Nuclear respiratory factor 1 (Homo sapiens), sequence (Q16656 whole entry, looked up): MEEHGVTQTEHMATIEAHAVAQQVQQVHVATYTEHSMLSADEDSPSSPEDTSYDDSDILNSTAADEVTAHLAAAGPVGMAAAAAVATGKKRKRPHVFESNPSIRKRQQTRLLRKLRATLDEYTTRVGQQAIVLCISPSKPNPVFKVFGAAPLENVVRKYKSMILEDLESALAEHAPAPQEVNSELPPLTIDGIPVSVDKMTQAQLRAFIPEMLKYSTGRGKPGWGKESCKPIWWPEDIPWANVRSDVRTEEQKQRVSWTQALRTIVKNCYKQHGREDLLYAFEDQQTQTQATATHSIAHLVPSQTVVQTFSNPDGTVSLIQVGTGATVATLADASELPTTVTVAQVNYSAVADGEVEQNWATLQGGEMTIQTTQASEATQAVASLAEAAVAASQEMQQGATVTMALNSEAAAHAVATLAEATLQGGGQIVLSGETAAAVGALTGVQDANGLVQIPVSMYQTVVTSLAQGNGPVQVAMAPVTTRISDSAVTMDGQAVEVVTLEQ
In short: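 Endogenous factor activity was captured via cis-element-driven reporter transcripts in HepG2 cells. Following 24 h chemical treatment, transcripts were quantified by RT-PCR and capillary electrophoresis.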

[8] = ATG_NFI_CIS: Attagene CIS-FACTORIAL HepG2 Assay for human Nuclear Factor I (NFI) (AID 2282989; active = hit-call score of the fitted dose curve at least 0.9, where 1 is the maximum; inactive = score below 0.9); conditions: HepG2 cis-regulatory reporter, NFI response element transcription; actives raise or lower the signal
In short: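 Read-out: reporter mRNA via RT-PCR plus capillary electrophoresis with fluorescence detection. Transiently transfected HepG2 (endogenous TF activity on cis promoters), 24 h compound exposure; gain or loss of signal fitted against DMSO.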

[9] = molecular target: Steroid hormone receptor ERR1 (Homo sapiens) (UniProt P11474); assay: ATG_ERRa_TRANS: Attagene TRANS-FACTORIAL HepG2 Assay for human Estrogen-Related Receptor alpha (ERRa) (AID 2282971); conditions: HepG2 Attagene TRANS reporter, ERRa transactivation
Steroid hormone receptor ERR1 (Homo sapiens), sequence (P11474 whole entry, looked up, the tested form may be a part): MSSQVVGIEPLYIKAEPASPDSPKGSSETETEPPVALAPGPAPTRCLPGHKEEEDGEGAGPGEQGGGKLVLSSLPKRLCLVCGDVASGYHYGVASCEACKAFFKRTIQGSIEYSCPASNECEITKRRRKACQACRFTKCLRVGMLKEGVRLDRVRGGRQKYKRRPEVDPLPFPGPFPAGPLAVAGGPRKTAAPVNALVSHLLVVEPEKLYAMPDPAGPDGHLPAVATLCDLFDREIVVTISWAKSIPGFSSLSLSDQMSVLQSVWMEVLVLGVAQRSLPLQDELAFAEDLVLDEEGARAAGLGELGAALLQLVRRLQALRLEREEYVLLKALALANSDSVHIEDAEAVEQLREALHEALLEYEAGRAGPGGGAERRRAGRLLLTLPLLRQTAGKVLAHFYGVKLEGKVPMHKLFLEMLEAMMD
In short: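 Reporter transcripts from ERRa-Gal4 chimera activity measured in transiently transfected human HepG2 cells 24 hours after dosing, using RT-PCR with 6-FAM primer extension, HpaI digestion and capillary electrophoresis; DMSO is baseline.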

[10] = molecular target: Estrogen-related receptor gamma (Homo sapiens) (UniProt P62508); assay: ATG_ERRg_TRANS: Attagene TRANS-FACTORIAL HepG2 Assay for human Estrogen-Related Receptor gamma (ERRg) (AID 2282977); conditions: HepG2 Attagene TRANS reporter, ERRg transactivation;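 note: hits increase reporter signal over DMSO so potencies reflect activators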
Estrogen-related receptor gamma (Homo sapiens), sequence (P62508 whole entry, looked up, the tested form may be a part): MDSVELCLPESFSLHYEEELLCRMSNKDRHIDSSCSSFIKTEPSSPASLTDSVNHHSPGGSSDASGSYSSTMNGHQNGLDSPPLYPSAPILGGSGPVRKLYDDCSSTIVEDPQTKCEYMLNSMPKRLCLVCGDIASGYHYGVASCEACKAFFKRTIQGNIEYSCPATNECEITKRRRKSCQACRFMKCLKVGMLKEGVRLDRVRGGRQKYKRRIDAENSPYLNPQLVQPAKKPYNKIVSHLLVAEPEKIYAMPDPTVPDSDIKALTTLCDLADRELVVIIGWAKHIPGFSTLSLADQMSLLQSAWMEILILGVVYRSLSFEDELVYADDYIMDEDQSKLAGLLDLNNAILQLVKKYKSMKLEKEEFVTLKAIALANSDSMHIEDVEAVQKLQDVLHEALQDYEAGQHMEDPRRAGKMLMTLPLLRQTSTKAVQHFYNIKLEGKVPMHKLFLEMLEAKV
In short: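 Readout: fluorescent reporter-mRNA fragments resolved by capillary electrophoresis after RT-PCR and HpaI cut. Cells: transiently transfected HepG2 carrying GAL4-UAS reporters driven by exogenous NR-Gal4 chimeras, dosed 24 h. Activity fitted upward relative to DMSO baseline.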

[11] = molecular target: Glucocorticoid receptor (Homo sapiens) (UniProt P04150); assay: ATG_GR_TRANS: Attagene TRANS-FACTORIAL HepG2 Assay for human Glucocorticoid Receptor (GR) (AID 2282978); conditions: HepG2 Attagene TRANS GR reporter, mRNA transcription;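 note: activators score as hits since higher reporter transcript over DMSO is fitted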
Glucocorticoid receptor (Homo sapiens), sequence (P04150 whole entry, looked up, the tested form may be a part): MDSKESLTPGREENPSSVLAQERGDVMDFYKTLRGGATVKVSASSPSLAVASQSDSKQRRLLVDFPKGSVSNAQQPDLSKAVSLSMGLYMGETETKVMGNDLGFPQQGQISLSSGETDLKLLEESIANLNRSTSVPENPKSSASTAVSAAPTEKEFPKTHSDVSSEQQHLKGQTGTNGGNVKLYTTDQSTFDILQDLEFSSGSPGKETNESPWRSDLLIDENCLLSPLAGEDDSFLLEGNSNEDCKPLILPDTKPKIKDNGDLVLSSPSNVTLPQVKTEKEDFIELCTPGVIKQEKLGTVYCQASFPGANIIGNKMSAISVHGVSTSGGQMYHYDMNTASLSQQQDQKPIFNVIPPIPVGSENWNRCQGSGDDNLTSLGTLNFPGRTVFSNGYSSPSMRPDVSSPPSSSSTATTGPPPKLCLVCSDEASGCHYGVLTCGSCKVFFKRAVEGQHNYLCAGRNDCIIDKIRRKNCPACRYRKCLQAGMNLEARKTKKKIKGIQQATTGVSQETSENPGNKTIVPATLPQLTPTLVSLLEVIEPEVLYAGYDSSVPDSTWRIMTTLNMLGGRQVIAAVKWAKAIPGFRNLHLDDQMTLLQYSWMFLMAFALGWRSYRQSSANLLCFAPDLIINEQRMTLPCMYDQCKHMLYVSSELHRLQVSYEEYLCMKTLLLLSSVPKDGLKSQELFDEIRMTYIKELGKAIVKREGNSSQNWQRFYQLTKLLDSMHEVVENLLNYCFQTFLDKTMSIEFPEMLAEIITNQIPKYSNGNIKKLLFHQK
In short: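 HepG2 transient transfection, multiple reporter units, GAL4-UAS under NR-GAL4 chimera control. 24 h treatment. Reporter mRNA by RT-PCR/CE fluorescence, DMSO as negative control.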

[12] = molecular target: Bile acid receptor (Homo sapiens) (UniProt Q96RI1); assay: ATG_FXR_TRANS: Attagene TRANS-FACTORIAL HepG2 Assay for Farnesoid X Receptor (FXR) (AID 2282979); conditions: HepG2 Attagene TRANS FXR-GAL4 reporter transcription;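 note: hits raise reporter mRNA above DMSO so AC50 marks FXR activation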
Bile acid receptor (Homo sapiens), sequence (Q96RI1 whole entry, looked up, the tested form may be a part): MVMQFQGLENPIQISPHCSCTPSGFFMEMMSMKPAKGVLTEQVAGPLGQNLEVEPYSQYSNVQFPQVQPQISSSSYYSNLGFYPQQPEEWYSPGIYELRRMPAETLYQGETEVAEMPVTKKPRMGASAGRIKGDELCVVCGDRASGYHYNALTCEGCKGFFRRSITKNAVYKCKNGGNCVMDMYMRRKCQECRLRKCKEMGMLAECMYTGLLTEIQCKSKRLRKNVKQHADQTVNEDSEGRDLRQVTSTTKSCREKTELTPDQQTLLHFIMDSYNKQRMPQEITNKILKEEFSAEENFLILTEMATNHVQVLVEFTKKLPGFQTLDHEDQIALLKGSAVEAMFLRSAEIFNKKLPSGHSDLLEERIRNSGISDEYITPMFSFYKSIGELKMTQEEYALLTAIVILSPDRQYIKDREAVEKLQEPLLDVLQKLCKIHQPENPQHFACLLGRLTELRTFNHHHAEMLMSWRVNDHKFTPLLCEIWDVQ
In short: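 Reporter transcripts from transfected HepG2 cells were measured 24 h after dosing, using RT-PCR with capillary electrophoresis of 6-FAM-labelled fragments. The read-out reflects activity of exogenous FXR-Gal4 chimera on GAL4-UAS units, with induction relative to DMSO.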

[13] = molecular target: Hepatocyte nuclear factor 4-alpha (Homo sapiens) (UniProt P41235); assay: ATG_HNF4a_TRANS: Attagene TRANS-FACTORIAL HepG2 Assay for human Hepatocyte Nuclear Factor 4 alpha (HNF4a) (AID 2282982); conditions: HepG2 HNF4a transactivation reporter, mRNA readout
Hepatocyte nuclear factor 4-alpha (Homo sapiens), sequence (P41235 whole entry, looked up): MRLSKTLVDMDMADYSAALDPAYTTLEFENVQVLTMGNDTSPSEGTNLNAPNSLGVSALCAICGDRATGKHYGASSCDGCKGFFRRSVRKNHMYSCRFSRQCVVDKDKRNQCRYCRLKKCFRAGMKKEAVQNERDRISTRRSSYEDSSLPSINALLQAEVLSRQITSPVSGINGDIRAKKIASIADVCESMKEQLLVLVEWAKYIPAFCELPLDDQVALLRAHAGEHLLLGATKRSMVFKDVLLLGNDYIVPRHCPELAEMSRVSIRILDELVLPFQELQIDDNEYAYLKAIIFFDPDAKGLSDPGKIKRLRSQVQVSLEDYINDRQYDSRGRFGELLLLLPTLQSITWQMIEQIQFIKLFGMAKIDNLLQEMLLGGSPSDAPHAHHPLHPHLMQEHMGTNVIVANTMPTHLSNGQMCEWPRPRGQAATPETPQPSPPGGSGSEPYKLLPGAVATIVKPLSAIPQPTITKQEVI
In short: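 Multiplexed reporter assay: transfected HepG2, 24 h exposure, total RNA → oligo(dT) RT → PCR → 6-FAM extension → HpaI digest → CE fluorescence. DMSO = negative control.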

[14] = ATG_M_06_TRANS: Attagene TRANS-FACTORIAL HepG2 Assay for M06 Transcription Factor (Internal Marker) (AID 2282983); conditions: HepG2 Attagene TRANS M06 internal marker reporter;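 note: reporter transcript level by RT-PCR then capillary electrophoresis fluorescence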
In short: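 Background-control reporter readout: after 24 h chemical exposure of transiently transfected HepG2 (GAL4-UAS reporter units), mRNA quantified by RT-PCR with fluorescent labeling and capillary electrophoresis. Gain-of-signal fitting against DMSO baseline.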

[15] = ATG_M_32_TRANS: Attagene TRANS-FACTORIAL HepG2 Assay for M32 Transcription Factor (Internal Marker) (AID 2282984); conditions: HepG2 Attagene TRANS M32 internal marker reporter;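 note: transcript level of a background control reporter unit measured by RT-PCR and capillary electrophoresis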
In short: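 Cell-based TRANS-format assay in HepG2: exogenous chimeric GAL4 reporter units transiently expressed, compounds applied 24 h. Reporter mRNA detected by RT-PCR plus capillary electrophoresis; this readout is an internal background marker.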

[16] = molecular target: Nuclear receptor subfamily 4 group A member 2 (Homo sapiens) (UniProt P43354); assay: ATG_NURR1_TRANS: Attagene TRANS-FACTORIAL HepG2 Assay for human Nuclear Receptor Related Protein 1 (NURR1) (AID 2282985); conditions: HepG2 Attagene TRANS reporter, mRNA readout
Nuclear receptor subfamily 4 group A member 2 (Homo sapiens), sequence (P43354 whole entry, looked up, the tested form may be a part): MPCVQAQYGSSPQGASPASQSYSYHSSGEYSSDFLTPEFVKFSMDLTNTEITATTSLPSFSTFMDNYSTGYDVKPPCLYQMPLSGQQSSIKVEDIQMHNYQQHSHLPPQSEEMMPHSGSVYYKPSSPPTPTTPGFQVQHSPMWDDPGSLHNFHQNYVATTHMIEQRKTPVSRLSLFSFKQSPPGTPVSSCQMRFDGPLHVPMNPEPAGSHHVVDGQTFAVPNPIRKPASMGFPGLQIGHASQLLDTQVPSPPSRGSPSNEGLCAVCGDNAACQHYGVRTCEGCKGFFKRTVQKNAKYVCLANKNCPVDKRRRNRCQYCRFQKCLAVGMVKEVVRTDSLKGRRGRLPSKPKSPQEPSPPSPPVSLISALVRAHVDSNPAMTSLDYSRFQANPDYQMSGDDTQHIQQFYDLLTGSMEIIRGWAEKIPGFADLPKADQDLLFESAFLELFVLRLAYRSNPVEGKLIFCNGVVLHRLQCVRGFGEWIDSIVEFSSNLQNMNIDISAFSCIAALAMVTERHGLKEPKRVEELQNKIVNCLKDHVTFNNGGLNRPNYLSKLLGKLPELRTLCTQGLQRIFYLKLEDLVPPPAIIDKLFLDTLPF
In short: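 Measures transcriptional activation by an exogenous NR-Gal4 chimera in transfected HepG2 liver cells. After 24 h, reporter RNA is reverse-transcribed, amplified and resolved by capillary electrophoresis; DMSO defines baseline.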

[17] = ATG_GAL4_TRANS: Attagene TRANS-FACTORIAL HepG2 Assay for GAL4 (Internal Marker) (AID 2282976); conditions: HepG2 Attagene TRANS GAL4 internal marker reporter
In short: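 In transfected human HepG2 liver cells dosed 24 h, GAL4 reporter mRNA serves as a baseline marker. Detection by RT-PCR with fluorescent capillary electrophoresis, activity fitted upward relative to DMSO.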

[18] = molecular target: Oxysterols receptor LXR-alpha (Homo sapiens) (UniProt Q13133); assay: ATG_LXRa_TRANS: Attagene TRANS-FACTORIAL HepG2 Assay for human Liver X Receptor alpha (LXRa) (AID 2282980); conditions: HepG2 Attagene TRANS reporter, LXRa transactivation
Oxysterols receptor LXR-alpha (Homo sapiens), sequence (Q13133 whole entry, looked up, the tested form may be a part): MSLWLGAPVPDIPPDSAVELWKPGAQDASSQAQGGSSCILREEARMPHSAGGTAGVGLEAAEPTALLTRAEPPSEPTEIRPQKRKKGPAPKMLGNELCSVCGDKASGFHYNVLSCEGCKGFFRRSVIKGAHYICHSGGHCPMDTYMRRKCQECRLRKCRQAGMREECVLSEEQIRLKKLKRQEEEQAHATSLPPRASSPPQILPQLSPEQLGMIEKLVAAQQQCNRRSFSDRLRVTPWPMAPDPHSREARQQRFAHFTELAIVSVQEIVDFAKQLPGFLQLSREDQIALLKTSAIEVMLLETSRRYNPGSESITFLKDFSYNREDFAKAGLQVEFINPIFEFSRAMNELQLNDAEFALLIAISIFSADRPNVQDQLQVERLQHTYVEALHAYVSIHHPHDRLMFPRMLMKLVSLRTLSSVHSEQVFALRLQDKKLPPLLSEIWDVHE
In short: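 Chemical-induced reporter mRNA measured by RT-PCR with fluorescent labelling and capillary electrophoresis after 24 h dosing of transiently transfected HepG2 cells expressing exogenous NR-Gal4 chimeras; increases scored against DMSO baseline.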

Measured: AC50

COc1cc([N+](=O)[O-])ccc1N
inactive: [1] | [2] | [3] | [4] | [5] | [6] | [7] | [8]

CCC(=O)C=Cc1ccc(OC)cc1
active: [1] 65.6 µM | [6] 137 µM
not listed: [4] | [15] | [16] | [17] | [18]
inactive: all other assays above

O=c1cc(-c2ccccc2)oc2ccc3ccccc3c12
not listed: [4] | [9] | [11] | [12] | [14] | [17] | [18]
inactive: all other assays above

CCCCCCc1ccc(N)cc1
not listed: [3] | [4] | [10] | [16] | [17] | [18]
inactive: all other assays above

C/C=C/C(=O)C1=C(C)CCCC1(C)C
active: [1] 7.43 µM | [3] 34.6 µM | [13] 159 µM | [16] 152 µM | [8] 65.1 µM
not listed: [4] | [5]
inactive: all other assays above

C=CC(F)(F)C(F)(F)C(F)(F)C(F)(F)F
not listed: [4] | [7] | [9] | [11] | [15] | [17] | [18]
inactive: all other assays above

O=P(O)(O)CCC(F)(F)C(F)(F)C(F)(F)C(F)(F)C(F)(F)C(F)(F)C(F)(F)C(F)(F)F
not listed: [7] | [9] | [10] | [14] | [17]
inactive: all other assays above

Cc1ccc2ccc3ccc(C)cc3c2c1
not listed: [7] | [9] | [15] | [17] | [18]
inactive: all other assays above

FCOC(C(F)(F)F)C(F)(F)F
inactive: [1] | [2] | [3] | [17] | [11] | [12] | [6] | [8]

CCCCN(C)C
not listed: [4] | [9] | [10] | [14] | [15] | [17] | [18]
inactive: all other assays above

CC(C)(C)c1ccc(O)c(O)c1
active: [1] 4.28 µM [middle of 5 runs]
not listed: [9] | [10] | [14] | [18]
inactive: all other assays above
